The values that follow come from PubChem BioAssay AID1578 (Sanford-Burnham Center for Chemical Genomics, 2009).

Screen size: about 290,000 compounds; about 3,000 (1%) were called active. This excerpt belongs to a sample that is enriched for actives. Values without a mark were called inactive. No stated cut-off is given here; in the data, active means inhibition mostly above about 36% (no sharp cut-off); inactive means mostly below about 34%.

A short description of this experiment: inhibition of NOD1-driven NF-kB reporter – cell-based, luminescence, uHTS, primary screen (AID 1578).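 Further: HEK-293T reporter cells stimulated with the NOD1 agonist gamma-tri-DAP.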 The settings on record: NOD1-driven NF-kB luciferase reporter cells, at 4 µM, active compounds read high.
Broadly, the inhibition is the drop in the measured response relative to a control, in per cent. On to `Nc1nonc1C(=O)NCCNC(=O)c1cccc(Cl)c1`, for which the inhibition is -28.8%.

For `O=C(CSc1nc2scc(-c3ccccc3)c2c(=O)[nH]1)N1CCCCC1`, the inhibition was -9.2%.

In the case of `COc1cc(/C=C2/SC(=O)NC2=O)ccc1OCc1ccccc1`, the inhibition was -38.4%.

On to `CCOC(=O)c1ccc(NC(=O)CSc2nc(N)c(NC(=O)c3ccc(Br)o3)c(=O)[nH]2)cc1`, for which the inhibition is -26.5%.

With `O=C(Nc1ccccc1)NC1CS(=O)(=O)CC1O` (stereo unspecified), the inhibition is -16.3%.

Regarding `CN(C)/C=C(\C=N\OCc1ccc(Cl)cc1Cl)C(=O)Nc1ccc(Cl)c(Cl)c1`, the inhibition was 95.7% (active).

Regarding `S=c1[nH]cnc2scc(-c3ccccc3)c12`, the inhibition was -0.1%.

Regarding `CN1CCN(CC2(O)CCN(S(=O)(=O)c3ccc(Cl)cc3)CC2)CC1`, the inhibition is -21.7%.

As to `CCOC(=O)C1CCN(C(=O)CCCn2nc(C)c3c(C)n(-c4ccc(C)cc4)nc3c2=O)CC1`, the inhibition was -4.8%.

As for `CCOC(=O)C1=C(c2ccccc2)ON(C)C1c1ccccc1` (stereo unspecified), the inhibition was -0.8%.

On to `Cc1ccc(NS(=O)(=O)c2cc3c4c(cccc4c2)C(=O)NC3=O)cc1`, for which the inhibition was 18.1%.

Take `O=C(Cc1ccc(Br)c2ccccc12)N/N=C/c1ccccn1`: the inhibition is 7.4%.

`CCOc1ccc(N/C(N)=N/c2nc(C)cc(C)n2)cc1`: the inhibition was -34.6%.

Regarding `C/C(=N\NC(=O)c1c(Br)cnn1C)c1ccc(NC(=O)c2ccc(F)cc2)cc1`, the inhibition was -45.8%.

As for `COC(=O)C1CC23C=CCN4CCC5(c6ccccc6NC15C2C)C43` (stereo unspecified), the inhibition is 46.8% (active).

For the compound `Cc1ccc(C(=O)Nc2cccc(C(=O)O)c2)cc1`, the inhibition was 73.3% (active).

In the case of `CC1CCCCC1NC(=S)Nc1ccc(Cl)cc1Cl` (stereo unspecified), the inhibition was 42.2% (active).

Consider `Oc1c(Br)cc(Br)cc1C=Nc1ccc2[nH]ncc2c1`, for which the inhibition is 8.5%.

As for `Fc1ccc(-c2cnn3c(-c4cccs4)ccnc23)cc1`, the inhibition was -29%.

With `Cc1cc(=O)n(C)c2ccc(S(=O)(=O)N3CCOCC3)cc12`, the inhibition is -9%.

`COc1ccc(O)c(/C=N/NS(=O)(=O)c2ccc(C)cc2)c1`: the inhibition is 1.6%.

Consider `O=C(NCc1cccs1)c1cnc2ccccn2c1=O`, for which the inhibition is -8.1%.

With `COC(=O)c1ccc(-n2cncn2)c([N+](=O)[O-])c1`, the inhibition was -23.5%.

With `C/C(=N\NC(=O)C1CC1(c1ccccc1)c1ccccc1)c1cccc([N+](=O)[O-])c1` (stereo unspecified), the inhibition was -12.5%.

Consider `Cc1cccc(N=C2NN=C(c3ccc4c(c3)OCCO4)CS2)c1`, for which the inhibition was -35.2%.

For the compound `O=C(Nc1nnc(CSCc2ccc(F)cc2)s1)c1ccc([N+](=O)[O-])cc1`, the inhibition is 1.6%.
